The text below walks through data of PubChem BioAssay (NCI).

About 83,000 compounds went through this panel and 20% of them were active in at least one assay; those are over-represented in the sample as a whole.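 In brief: 96-well plates, 48 h treatment, single concentration, percent growth endpoint.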 Unmarked numbers belong to inactive results. Calls of active or inactive are those of the source. The calls were made as follows: active = growth percent below 10; inactive = the rest.

Among the test systems are T-47D breast; BT-549 breast; MDA-MB-435 melanoma; SW-620 colon; MCF7 breast; HCT-116 colon; HCC-2998 colon.
Experiment in all cases: NCI-60 one-dose screen, 48 h (100 = growth as untreated, 0 = no growth, -100 = all killed)
Settings in all cases: 10 µM unless noted

With `CCCCOc1nc2ccccc2cc1C1CNC(=O)c2ccccc2N1` (stereo not given), the growth in the test with T-47D breast is 20.9%; with BT-549 breast it was 41%; in the test on MDA-MB-435 melanoma, -63.8% (active); in the test on SW-620 colon, 20.9%; in the test with MCF7 breast, 21.2%; in the test with HCT-116 colon it was 15.6%. Further, the growth in the test with HCC-2998 colon was 56.5%.

`O=c1ccn2nc3ccccc3c2[nH]1`: the growth in the test with T-47D breast was 95%; in the test on BT-549 breast it was 98.2%; in the test on MDA-MB-435 melanoma, 118%; in the test on SW-620 colon it was 114%; in the test on MCF7 breast, 107%; with HCT-116 colon, 103%.

Regarding `COc1ccc(C2=NN(C(=O)c3cc(OC)c(OC)c(OC)c3)C(c3ccc(Cl)cc3)C2)cc1OC` (stereo not given), the growth in the test on T-47D breast is 24.6%; with BT-549 breast it was 49.9%; in the test on MDA-MB-435 melanoma, -43.3% (active); in the test on SW-620 colon, 30.1%; with MCF7 breast it was 18.7%; in the test on HCT-116 colon, 10.6%. The growth with HCC-2998 colon is -62.4% (active).

In the case of `Cn1cc2c(c1)-c1nc(Nc3ccccc3)ncc1CC2`, the growth with T-47D breast is 40.7%; with BT-549 breast, 32.1%; in the test with MDA-MB-435 melanoma, 70.3%; in the test with SW-620 colon, 52.1%; with MCF7 breast it was 25.2%; with HCT-116 colon, 35.4%. The growth in the test with HCC-2998 colon is 50.7%.

Turning to `CC1(C)CC[C@]2(C(=O)N3CCOCC3)CC[C@]3(C)C(=CC[C@@H]4[C@@]5(C)CC[C@H](OC(=O)c6cccnc6)C(C)(C)[C@@H]5CC[C@]43C)[C@@H]2C1`, the growth is 54.7% with T-47D breast; 72.3% in the test on BT-549 breast; 70.2% with MDA-MB-435 melanoma; 45.4% with SW-620 colon; 67.4% in the test on MCF7 breast; 31.8% with HCT-116 colon. Besides, the growth in the test with HCC-2998 colon is 58.7%.

For `Cc1cc(NCCCCNc2ccnc3cc(Cl)ccc23)nc(Nc2ccc(C(=O)N3CCCCC3)cc2)n1`, the growth was -23.5% (active) with T-47D breast; 92.9% in the test with BT-549 breast; -84.3% (active) in the test with MDA-MB-435 melanoma; -70.2% (active) with SW-620 colon; -49.1% (active) in the test with MCF7 breast; -48.9% (active) in the test on HCT-116 colon. Also, in the test on HCC-2998 colon, the growth is -37.5% (active).

On to `C[C@H]1[C@H]2[C@H]3CC[C@@H]4[C@@]5(C)C/C(=C/c6cccnc6)C(=O)C(C)(C)[C@@H]5CC[C@@]4(C)[C@]3(C)CC[C@]23CO[C@]1(C)[C@@H](C(=O)/C=C\c1cccnc1)C3`, for which the growth was 24.6% in the test on T-47D breast; -20.1% (active) in the test with BT-549 breast; -7.3% (active) in the test on MDA-MB-435 melanoma; -26.4% (active) with SW-620 colon; 9.88% (active) with MCF7 breast; -45.6% (active) in the test on HCT-116 colon. Moreover, the growth in the test on HCC-2998 colon is -67.2% (active).

On to `Cc1cc(NCc2cc(Nc3ccnc4cc(Cl)ccc34)ccc2F)nc(N2CCN(C)CC2)n1`, for which the growth was -42.4% (active) in the test on T-47D breast; 28.2% with BT-549 breast; -96.7% (active) in the test on MDA-MB-435 melanoma; 0.137% (active) with SW-620 colon; 1.13% (active) in the test on MCF7 breast; 0.262% (active) with HCT-116 colon. The growth in the test with HCC-2998 colon was -35.2% (active).

On to `CCOC(=O)c1c(-c2ccc(Cl)cc2)c(C#N)c(=O)n(-c2ccccc2CC)c1N`, for which the growth in the test with T-47D breast is 84.1%; in the test on BT-549 breast, 123%; with MDA-MB-435 melanoma it was 106%; in the test with SW-620 colon it was 99.9%; with MCF7 breast it was 90.7%; with HCT-116 colon, 91.3%. For the same compound, the growth in the test on HCC-2998 colon was 66.4%.

Consider `C=C(C)[C@@H]1CC[C@]2(C(=O)NC3CCCCC3)CC[C@]3(C)[C@H](CC[C@@H]4[C@@]5(C)CCCNC(C)(C)[C@@H]5CC[C@]43C)[C@@H]12`, for which the growth in the test with T-47D breast was -32.8% (active); in the test with BT-549 breast, 85.4%; in the test on MDA-MB-435 melanoma it was 6.98% (active); in the test with SW-620 colon, -76.1% (active); in the test on MCF7 breast, 16.5%; with HCT-116 colon, -13.8% (active). Further, the growth in the test with HCC-2998 colon is -16% (active).

As to `Cc1cc(NCc2cc(Nc3ccnc4cc(Cl)ccc34)ccc2F)nc(N2CCN(c3ccccc3)CC2)n1`, the growth with T-47D breast was 24.5%; with BT-549 breast, 70.1%; in the test on MDA-MB-435 melanoma, 38.8%; in the test with SW-620 colon, 46.1%; in the test on MCF7 breast, 23.9%; in the test on HCT-116 colon it was 1.74% (active). In addition, in the test with HCC-2998 colon, the growth was 28.2%.

As for `CC(=O)n1c(-c2ccc(Cl)cc2)nc2c(c1=O)C(c1ccc(Cl)cc1)c1sc3c(Cl)cccc3c1O2` (stereo not given), the growth in the test with T-47D breast is -2.51% (active); with BT-549 breast it was -7.92% (active); in the test on MDA-MB-435 melanoma, -19.6% (active); with SW-620 colon, -11.1% (active); in the test on MCF7 breast it was 5.59% (active); with HCT-116 colon, -45.9% (active). The growth in the test on HCC-2998 colon is -45.4% (active).

On to `Cc1c(C(=O)OC(=NC2CCCCC2)NC2CCCCC2)sc2c1c(=O)nc1c(C#N)n[nH]n12`, for which the growth with T-47D breast was 109%; with BT-549 breast, 121%; in the test on MDA-MB-435 melanoma, 117%; in the test on SW-620 colon, 107%; in the test with MCF7 breast, 103%; in the test with HCT-116 colon it was 104%. Besides, the growth in the test with HCC-2998 colon is 100%.

For `COC(=O)c1c2c(c[n+]([O-])c1C)C(=O)C=CC2=O`, the growth is -11.9% (active) with T-47D breast; 71.4% in the test on BT-549 breast; -81.8% (active) in the test on MDA-MB-435 melanoma; 0.106% (active) in the test with SW-620 colon; -62% (active) in the test on MCF7 breast; -9.77% (active) with HCT-116 colon. In addition, in the test on HCC-2998 colon, the growth was 88.1%.

For the compound `Cc1cccc(Cc2cnc(NC(=O)/C=C/c3ccco3)s2)c1`, the growth with T-47D breast is 37.2%; with BT-549 breast it was 25.8%; in the test on MDA-MB-435 melanoma it was -30.7% (active); with SW-620 colon, 24.9%; in the test with MCF7 breast, 14.9%; in the test with HCT-116 colon, 18.1%. Also, in the test on HCC-2998 colon, the growth was 6.44% (active).

Turning to `CCOP(=O)(OCC)C1CP(=O)(c2ccccc2)CC(C)=C1Cl` (stereo not given), the growth in the test on T-47D breast is 102%; in the test with BT-549 breast, 129%; with MDA-MB-435 melanoma it was 110%; in the test on SW-620 colon, 105%; in the test on MCF7 breast, 102%; in the test with HCT-116 colon, 91.5%. Moreover, the growth in the test with HCC-2998 colon is 102%.

On to `C=C(C)[C@@H]1CC=C2c3sc(-c4ccc(C)cc4)nc3C[C@@H](C)[C@]2(C)C1`, for which the growth with T-47D breast is 95.4%; in the test on BT-549 breast, 109%; with MDA-MB-435 melanoma, 101%; with SW-620 colon it was 103%; with MCF7 breast, 96.9%; with HCT-116 colon it was 105%. Also, the growth in the test with HCC-2998 colon is 115%.

Take `Cc1ccc(NS(=O)(=O)c2ccc3c(c2)C2OCCC2C(c2ccc(C(=O)C(C)C)cc2)N3)cc1C` (stereo not given): the growth with T-47D breast was 24.3%; with BT-549 breast, 54.3%; with MDA-MB-435 melanoma, 36.3%; in the test with SW-620 colon, 51.4%; in the test with MCF7 breast, 17.6%; in the test with HCT-116 colon it was 30.4%. Also, the growth in the test with HCC-2998 colon was 62.2%.
